According to PubChem BioAssay AID1508600 (Functional Genomics Laboratory (NCATS/FGL), 2020):
Among all 53,000 sequences or so, about 3,700 (7%) were called active.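 How the source made its calls: active means gene knockdowns whose robust z-score for IL-1 alpha signal is at least 2 or at most -2, so actives lie on both sides; inactive means the rest.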 Shown is part of a subset that was picked to be rich in actives.

Assay: Components of the Cytosolic LPS Sensing Pathway: Gene Identification via Genome-wide siRNA Screen;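 further: robust z of the log signal after scaling to non-targeting control siRNA wells of the plate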
Settings: RAW264.7 macrophages, IL-1a HTRF, actives lie on both sides, screened at 100 nM (by protocol), cells primed 5 h with Pam3CSK4 first
Outline: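 Using IL-1a HTRF as read-out, the screen measured release from RAW264.7 cells after 48h siRNA knockdown (100 nM), 5 h Pam3CSK4 priming and 24 h cytosolic LipidA. Values were expressed relative to negative-control wells as robust z-scores.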

Sequence | z-score
GGUACUGGAAAUCUGUAUGTT against Nlgn1 | -0.332 (inactive)
GGUAGAGCAUCAGUAUCUATT against Tex16 | -0.47 (inactive)
GGAACACAAAUUGUGCUUATT against Zfp462 | 0.199 (inactive)
GCUCACAUGUUUUAGGUGATT against Poc5 | 0.756 (inactive)
GGACCAGUUAAAGUGGCAGTT against Oas1e | -0.00736 (inactive)
GGCACAAUUGAGGAGCGUATT against Ino80 | -1.27 (inactive)
GCUAGCUGUUGUAAAAGAATT against Gm4841 | -0.507 (inactive)
GUAUUUUACACUCUUGUGGTT against Olfr898 | -2.31 (active)
GGAAUUCUGACGUGAAGAATT against Olfr13 | -0.987 (inactive)
GCUCUGGUUGCCAGUUAUGTT against Ddx49 | 0.903 (inactive)
GGUGUUGAGAUCCACAAGGTT against Tceanc2 | -2.44 (active)
CCGAAGGAUUGAAGAGCCUTT against Trnt1 | 0.746 (inactive)
GGAUUUUCAAAGAGGACACTT against Cdca7l | 0.735 (inactive)
GGAGAAAAAGAGAUAAGGUTT against Ppp2r2b | -0.893 (inactive)
CGGCAUGCUGUGGAAAAAGTT against Btrc | -0.869 (inactive)
GGAUUUGGAUUUGGAUUUUTT against Tsc22d3 | 0.387 (inactive)
GCUCGAACAUCUCUUGGUCTT against Capn9 | 0.186 (inactive)
CCCGAAAGACAUGUAUUCGTT against Mrps18b | -0.38 (inactive)
GGACAUAAAAGUGUCUCGATT against Cldn13 | 0.16 (inactive)
GCCUGUUUAGAAUUAGAGATT against Plekhs1 | 0.135 (inactive)
GGAAGGUGAAGCCAGUUUCTT against Traf3ip2 | 2.02 (active)
CGAGAUCGAGUACUCAACUTT against Vps39 | -2.96 (active)
GGCACCUACAUCCUUAUUGTT against Ptprn | -0.16 (inactive)

Sequence | z-score
GCUUGUAAAUGGAACGACATT against 0610012G03Rik | -0.69 (inactive)
GGACAAAACCAUCUCCUUCTT against Olfr17 | 0.324 (inactive)
GGUUGUUGGUCUUCUGUGATT against Nme3 | -1.27 (inactive)
CCCAGAAGGACGGCACUAGTT against H2-DMb2 | 0.265 (inactive)
GGUAAAAUCACGCAGUAAATT against Ppp1r3a | -0.56 (inactive)
CCGGGUAGUGAGUAAGCUUTT against Neu2 | -3.51 (active)
CCUCAUUGGUUUGACCCAGTT against Hsd17b6 | 0.172 (inactive)
GCACAUAGUGUAUCUAUACTT against Cd86 | -1.24 (inactive)
CCUUCUAAGAGAAAAACGUTT against Eps15 | 0.198 (inactive)
CCUUACCCUGUGUAUCUUUTT against Naa80 | -0.0307 (inactive)
CCAUAUCUCAUGAGGAAGGTT against Olfr1368 | 1.53 (inactive)
GCAGAAUGAGUUCAGACGATT against Mgmt | 0.36 (inactive)
GGAAGAUGAACUUCGUACCTT against Slc4a2 | -0.438 (inactive)
GGACAAGUACGGAAAGCCCTT against Hdgfl2 | 0.196 (inactive)
GCAUUCGAAAUGAAGAUAATT against Dnajb1 | -1.75 (inactive)
GUGUAGCUCUUCACAGUUATT against Fgf2os | 0.673 (inactive)
GCGAGAAUUCUCUUCCAAUTT against Gsx2 | 2.33 (active)
GGUUUUUGAGUGGGAGACCTT against Khdc3 | -0.578 (inactive)
GGAGCAGAUAAUGUACAUATT against Cep112 | 2.32 (active)
GGUCCUUGUACAACCACCCTT against Acd | 0.516 (inactive)
GGUGAAUGGCAUGACCAUATT against Asb9 | 0.49 (inactive)
CCUAAUCUAGAGCAACACATT against Ankrd34c | -1.67 (inactive)
GCAUGGUAUCAGGUACAUATT against Med9 | 2.2 (active)

Sequence | z-score
GCGAAGUCAUCAAAUUUUCTT against Abcb11 | 0.622 (inactive)
GGCUGGAGAAGUAAUGAUATT against Sp100 | 0.62 (inactive)
GGAAGAACAAAAAACCAUGTT against Sf3b2 | -2.14 (active)
GGAAGUUUGAGUUUGAGCUTT against Fbxl21 | 1.79 (inactive)
GCUCCUCCAUCAGUUAGAUTT against Ube2v2 | -1.06 (inactive)
GCAGCAUUGACUGAAGAUCTT against Lce1m | -0.316 (inactive)
GGCUCACAGGACCUAUUUCTT against Col6a6 | -3.15 (active)
GCACUAAAGGGCUUUUCAUTT against Serping1 | 0.912 (inactive)
GGUCAAGAGGAGGGUACCUTT against Foxred2 | 0.313 (inactive)
CCUCAUUGUUUUAUACCCUTT against Olfr1140 | 0.309 (inactive)
GGGCUUUCUCCAAUCGUAATT against Gm4876 | 0.603 (inactive)
CGAGCUAACAGCAUUGCUGTT against Ajuba | 0.532 (inactive)
GGGAAGCUAAUAAAAGCACTT against Rgs20 | -0.902 (inactive)
CGAGUUUGUAAUGAUGCUATT against Cabp4 | 2.51 (active)
GCUCACCCAACAAUAUCCATT against Slc17a8 | -0.881 (inactive)
GGUUUCAAACUCUUGUAAUTT against Pgrmc1 | -0.139 (inactive)
CGUGGUGAACGAGAUUGAUTT against Kcnab1 | 1.21 (inactive)
GGAAAAUUCAUCCUUAGUATT against Wdr61 | -0.086 (inactive)
GCAGCAUCCAACUUCCGCUTT against Ffar2 | 3.35 (active)
GCUAGUUAAUGGUAACAUATT against Sult1d1 | -1.68 (inactive)
GGAAAUACCCUGAUAGCCATT against Etl4 | 0.215 (inactive)
GGGUUUCAACGGCUGUGACTT against Mef2d | -2.73 (active)
CCUCGAUAGGUUAGUGACATT against Fdxacb1 | -0.731 (inactive)
